# HCMV antiviral = inhibitors of human cytomegalovirus | 410,000 compounds, 4.5% hits | AID 1259415 | HFF cells, HCMV-luciferase reporter, 72 h; active compounds read low | activity change, negative = inhibition, % at 57.5 µM; in the data active means activity change below about -60%; inconclusive means no clear call, values can overlap the other calls; inactive means above about -39%
#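 Screen run at 2 compound doses on HFFs infected with reporter HCMV, MOI 1 PFU/cell. Luciferase activity from cell lysates at 72 h post infection gave inhibition relative to buffer-only and Salinomycin wells.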
# Pf growth 48h = P. falciparum growth inhibition at 48 hours (one generation). AID 504832. P. falciparum luciferase growth in erythrocytes, 48 h. Potency, µM (doses to about 28.7 µM), inactives show at the top dose activity change, negative = inhibition, hits mostly inhibitors. 310,000 compounds, 5.9% hits; further: potency means the concentration at half of the fitted maximal effect
#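 First compound was added to culture medium, then infected red cells at 0.1% parasitemia and 2% hematocrit (final). After incubation at 37 C under 5% CO2, luciferase detection reagent was dispensed and light output recorded.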
# Sm TGR block = blocks Schistosoma mansoni thioredoxin glutathione reductase | Q962Y6 | purified TGR, DTNB reduction, TNB absorbance 405 nm | Potency, µM (highest dose often 114 µM), without a hit: top-dose activity change, negative = inhibition, usual class: inhibitors | 360,000 compounds, 3% hits | AID 485364; further: potency means the concentration at half of the fitted maximal effect; nearly all actives have a fitted effect of over 60% in size
#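 Kinetic colorimetric format: TGR-catalysed, NADPH-driven DTNB reduction monitored via TNB absorbance. Enzyme dispensed at 20 nM; compound exposure 15 min at room temperature before reaction start.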
# Pf growth 96h = P. falciparum growth inhibition at 96 hour, primary screen for plastid delayed-death inhibitors | AID 504834 | Potency, µM (highest dose often 28.7 µM), for inactives: at the highest dose activity change, negative = inhibition, hits mostly inhibitors | P. falciparum luciferase reporter growth, 96 h | 320,000 compounds, 6.9% hits; further: potency means the concentration at half of the fitted maximal effect
#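 P. falciparum expressing integrated firefly luciferase, in erythrocytes at 2% hematocrit, 0.05% parasitemia, incubated with compounds 96 h at 37 C, 5% CO2. Growth inhibition read as loss of luminescence; two-generation exposure targets delayed-death apicoplast inhibitors.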
# FBPA Giardia inh = inhibitors of Giardia lamblia fructose-1,6-bisphosphate aldolase | A8B2U2 | purified Giardia FBPA | Potency, µM (highest dose often 59.6 µM), inactives show at the highest dose activity, negative = inhibition, actives largely listed as inhibitors | 290,000 compounds, 0.71% hits; further: potency means the concentration at half of the fitted maximal effect; nearly all actives have a fitted effect of over 55% in size
# Target sequence (A8B2U2 whole entry, looked up): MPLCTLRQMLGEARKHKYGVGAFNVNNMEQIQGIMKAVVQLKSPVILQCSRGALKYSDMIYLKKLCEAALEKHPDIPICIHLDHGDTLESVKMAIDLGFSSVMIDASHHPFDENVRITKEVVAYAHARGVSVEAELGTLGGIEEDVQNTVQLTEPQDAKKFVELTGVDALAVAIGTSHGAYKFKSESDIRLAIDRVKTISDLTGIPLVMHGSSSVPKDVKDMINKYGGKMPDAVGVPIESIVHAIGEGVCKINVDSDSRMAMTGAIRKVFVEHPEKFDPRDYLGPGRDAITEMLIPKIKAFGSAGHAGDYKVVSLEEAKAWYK
#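 40 nM FBPA preincubated 10 min at RT with compound (up to 57.5 uM final), then substrate plus GAPDH/TPI/NAD/arsenate coupling and diaphorase/resazurin added. Fluorescence read after 20 min at RT, 525/598 nm.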
# Starred values were filed as active, the others as inactive; ? = inconclusive; . = no result given; [ ] = another dose, or the depositor's remark. Rows were chosen to be rich in hits. Some 14% of all compounds tested hit in one or more screens of this group. Unless noted, the call rests on the fitted dose curve; in most records, active means well fitted curve in the direction sought with a large enough effect; inconclusive means small, poorly fitted or top-dose-only effect, or another doubt; inactive means no such curve, though single readings can be large; an effect the other way counts as inactive or inconclusive. On the % scale 0 is the no-effect control and ±100 the full control effect.
SMILES,HCMV antiviral,Pf growth 48h,Sm TGR block,Pf growth 96h,FBPA Giardia inh
O=[N+]([O-])c1cc(C(F)(F)F)ccc1N1CCCNCC1,26.6,11.9%,28.2µM*,?,0.9%
COc1ccc(-c2oc3ccccc3c2C#Cc2cncn2C)cc1,5.2,0.586µM*,-19.1%,0.657µM*,.
O=S(=O)(Cc1ccccc1)N1CCNCC1,13.9,40.5%,-0.3%,1.3%,0.3%
O=C(NCc1ccccc1)N1CCC(CO)(Cc2cccc(F)c2)CC1,0.0,0.8%,5.3%,5.4%,2.8%
O=C(CSc1nnc(CNC(=O)c2c(F)cccc2Cl)o1)Nc1ccccc1,-20.9,17.6%,2.5%,76.8%,3.9%
O=C(Nc1ccn(Cc2c(F)c(F)cc(F)c2F)n1)c1ccc(COc2ccccc2Cl)cc1,-70.8*,?,0.0%,0.233µM*,-0.6%
CCN(CC)S(=O)(=O)c1ccc(C2=NOC3(C2)N(C)c2ccccc2C3(C)C)cc1 (stereo unspecified),-75.9*,11.7µM*,6.2%,13.1µM*,-3.8%
CC1(C)CC(=O)C(C=NCCN2CCN(C3CC(=O)N(c4ccc(Cl)c(Cl)c4)C3=O)CC2)=C(O)C1 (stereo unspecified),-4.6,14.8%,25.1µM*,1.8%,0.6%
CC1NC2(C(=O)N(Cc3ccccc3)c3ccccc32)C2C(=O)N(c3ccccc3)C(=O)C12 (stereo unspecified),-97.8*,?,-11.0%,11.7µM*,-0.7%
CC(=O)Nc1ccc(NC(=O)C2CCCN2C(=O)Nc2ccc(F)cc2)cc1 (stereo unspecified),28.9,39.8%,5.4%,23.2%,9.9%
CCNC(=O)/C(C#N)=C/c1c(N2CCCCCC2)nc2c(C)cccn2c1=O,?,?,-20.3%,13.1µM*,-3.1%
CNC(=S)NCCC(c1ccccc1)c1ccccc1,-35.3,?,-1.5%,3.2%,6.4%
COc1ccc(C(C)=O)cc1CSc1nnc(-c2ccncc2)n1C,-3.5,5.8%,-4.7%,?,1.8%
O=C(N[C@@H]1CC[C@@H](CCn2cc(-c3ccccc3)nn2)O[C@@H]1CO)c1cnccn1,-70.4*,.,.,.,.
COc1ccc2[nH]c(=O)c(CN(C(=O)c3cccc(Cl)c3)c3cccc(C)c3)cc2c1,-9.1,.,-1.3%,.,.
S=C(NC1CCCCC1)N1CCC([C@H]2C=NC=N2)CC1,.,.,.,.,-1.0%[21.7 µM]
CC(C)Cn1nc(NC(=O)c2ccco2)c2cc3ccccc3nc21,-16.5,-15.8%,50.1µM*,?,-12.2%
Cn1c(=O)c2c(-c3ccccc3Cl)n(Cc3ccc(Cl)cc3)cc2n(C)c1=O,-0.2,.,4.0%,.,.
Cc1ccccc1-c1cnc(C(O)c2ccc(C(C)(C)C)cc2)[nH]1 (stereo unspecified),1.1,.,.,.,.
Cc1nn2c3c(cnc2c1-c1ccccc1)C(=O)CC(c1ccco1)C3 (stereo unspecified),-26.8,1.47µM*,35.5µM*,.,-9.4%
COc1ccc(S(=O)(=O)NCCSCc2ccco2)cc1,-14.2,-15.8%,25.1µM*,-13.7%,-9.2%
CNc1cccc(-c2ccc(C(=O)N3CCOCC3)cc2)n1,42.0,.,.,.,.
COc1ccc(S(=O)(=O)N2CCN(CC(=O)NCCc3cccs3)CC2)cc1,?,1.4%,14.6%,?,.
COc1ccc(C2CC(c3ccc(OC)cc3OC(C)=O)=NN2C(=O)c2ccccc2)cc1 (stereo unspecified),-35.6,0.2%[0.00184 µM],9.1%,?,1.8%
COc1cccc(OC)c1OCCOc1ccc(C(=O)c2ccccc2)cc1,-65.8*,3.3%,0.7%,0.37µM*,-0.6%
SMILES,HCMV antiviral,Pf growth 48h,Sm TGR block,Pf growth 96h,FBPA Giardia inh
O=C(NCc1ccco1)c1ccc(C(=O)NCc2ccco2)cc1,-68.7*,.,.,.,.
CC(C)(C)CC(=O)NC(=S)NCCc1ccccc1,162.2,-12.4%,-34.1%,11.7µM*,-0.8%
O=C(CCn1cccc1)NCc1ccccc1,-5.0,33.9%,-19.6%,8.28µM*,11.4%
Clc1ccc2c(c1)C(N1CCNCC1)Cc1ccccc1S2 (stereo unspecified),.,10.4µM*,-25.7%,13.1µM*,-19.6%
O=C(O)CSc1nc2c(c(C(F)(F)F)n1)CCc1ccccc1-2,-22.3,11.0%,5.4%,33.0%,24.0%
COc1ccc(S(=O)(=O)N2CCOC2CNC(=O)C(=O)NCCc2c[nH]c3ccccc23)cc1C (stereo unspecified),27.4,?,-7.9%,9.28µM*,-2.2%
N#C/C(=N\Nc1cc(Cl)cc(Cl)c1)c1nnc2n1CCCCC2,-9.4,?,-0.9%,?,?
CCCCN(CCCC)S(=O)(=O)c1ccc2oc(C(=O)NCc3ccccc3)c(C)c2c1,-13.3,.,19.5%,.,.
Cc1[nH]c(-c2ccc(F)cc2)cc1C(=O)N1CCN(c2ccccc2)CC1,-3.0,0.0%,-5.8%,20.0%,-3.2%
COc1ccccc1NC(=O)Nc1ccc2c(c1)nnn2C,35.4,.,-13.8%,9.28µM*,-18.8%
O=C1CC(c2ccccc2)CC(O)=C1C=NCc1ccc(Cl)c(Cl)c1 (stereo unspecified),-7.2,5.0%,-0.3%,?,4.7%
CCC(CC)C(=O)N1N=C(c2ccc(NS(C)(=O)=O)cc2)CC1c1ccccc1 (stereo unspecified),0.0,?,-13.7%,?,-1.6%

# High-throughput results: PubChem BioAssay, National Center for Advancing Translational Sciences (NCATS)
